PubChem BioAssay AID1159580 (chemical genetic matrix, 2015)
The campaign covered roughly 5,500 compounds. About 2,000 (36%) were called active. Another 18% or so got no clear call; they are omitted. Rule as the data show it: active = normalized growth mostly below about 0.91 (no sharp cut-off); inconclusive = no clear call, values can overlap the other calls; inactive = mostly above about 0.92. This is one part of the list.

Assay: chemical genetic growth profiling, strain panel (AID 1159580);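 also: tested at 20 µM; growth read once vehicle control cultures reached saturation at 30 °C; 1 = growth at the plate median or of vehicle wells; lower values mean less growth of the strain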
Settings: growth OD
[1] = S. cerevisiae deletion strains, locus YDL101C, strain DUN1, hits give low values
[2] = S. cerevisiae deletion strains, locus YHR030C, strain SLT2, hits give low values

Measured: normalized growth

FC(F)(F)c1cc(Cl)c2nsnc2c1
inactive: S. cerevisiae deletion strains, locus YAL013W, strain DEP1, hits give low values 1 | S. cerevisiae deletion strains, locus YBR229C, strain ROT2, hits give low values 0.993 | [1] 1.01 | S. cerevisiae deletion strains, locus YDR150W, strain NUM1, hits give low values 1 | S. cerevisiae deletion strains, locus YEL061C, strain CIN8, hits give low values 0.99 | S. cerevisiae deletion strains, locus YGR078C, strain PAC10, hits give low values 0.997 | S. cerevisiae deletion strains, locus YGR229C, strain SMI1, hits give low values 1 | [2] 1.02 | S. cerevisiae deletion strains, locus YHR087W, strain rtc3, hits give low values 1.01 | S. cerevisiae deletion strains, locus YJL187C, strain SWE1, hits give low values 0.99 | S. cerevisiae deletion strains, locus YJR043C, strain POL32, hits give low values 0.998 | S. cerevisiae deletion strains, locus YJR075W, strain HOC1, hits give low values 0.985 | S. cerevisiae deletion strains, locus YLR039C, strain RIC1, hits give low values 0.991 | S. cerevisiae deletion strains, locus YLR058C, strain SHM2 (second series), hits give low values 0.993 | S. cerevisiae deletion strains, locus YLR085C, strain ARP6, hits give low values 1.01 | S. cerevisiae deletion strains, locus YLR262C, strain YPT6, hits give low values 0.974 | S. cerevisiae deletion strains, locus YML094W, strain GIM5, hits give low values 1.06 | S. cerevisiae deletion strains, locus YMR219W, strain ESC1, hits give low values 1 | S. cerevisiae deletion strains, locus YMR263W, strain SAP30, hits give low values 1 | S. cerevisiae deletion strains, locus YMR307W, strain GAS1, hits give low values 1.01 | S. cerevisiae deletion strains, locus YNL153C, strain GIM3, hits give low values 0.996 | S. cerevisiae deletion strains, locus YNL298W, strain CLA4 (second series), hits give low values 0.993 | S. cerevisiae deletion strains, locus YNL322C, strain KRE1, hits give low values 0.995 | S. cerevisiae deletion strains, locus YNR030W, strain Alg12, hits give low values 1.01 | S. cerevisiae deletion strains, locus YPL055C, strain LGE1, hits give low values 1.03 | S. cerevisiae deletion strains, locus YPL241C, strain CIN2, hits give low values 1.08 | S. cerevisiae deletion strains, locus YPR135W, strain CTF4, hits give low values 1.03 | S. cerevisiae strains, strain wild type, hits give low values 0.987

O=S(=O)(NCc1ccc(C(F)(F)F)cc1)c1cc(Br)c(Br)s1
active: [2] 0.645 | S. cerevisiae deletion strains, locus YHR082C, strain KSP1, hits give low values 0.607 | S. cerevisiae deletion strains, locus YKL048C, strain ELM1, hits give low values 0.791 | S. cerevisiae deletion strains, locus YKL101W, strain HSL1, hits give low values 0.714 | S. cerevisiae deletion strains, locus YLR113W, strain HOG1, hits give low values 0.721 | S. cerevisiae deletion strains, locus YPL256C, strain CLN2, hits give low values 0.728
inactive: S. cerevisiae deletion strains, locus YAR019C, strain CDC15, hits give low values 0.987 | S. cerevisiae deletion strains, locus YBL105C, strain PKC1, hits give low values 0.969 | S. cerevisiae deletion strains, locus YBR135W, strain CKS1, hits give low values 0.971 | S. cerevisiae deletion strains, locus YBR136W, strain MEC1, hits give low values 0.985 | S. cerevisiae deletion strains, locus YBR160W, strain CDC28, hits give low values 0.966 | S. cerevisiae deletion strains, locus YDL017W, strain CDC7, hits give low values 0.967 | S. cerevisiae deletion strains, locus YDL028C, strain MPS1, hits give low values 0.984 | [1] 0.975 | S. cerevisiae deletion strains, locus YDL108W, strain KIN28, hits give low values 0.974 | S. cerevisiae deletion strains, locus YDL132W, strain cdc53, hits give low values 0.973 | S. cerevisiae deletion strains, locus YDL214C, strain PRR2, hits give low values 0.786 | S. cerevisiae deletion strains, locus YDR052C, strain DBF4, hits give low values 0.979 | S. cerevisiae deletion strains, locus YDR054C, strain cdc34, hits give low values 0.973 | S. cerevisiae deletion strains, locus YDR226W, strain ADK1, hits give low values 0.984 | S. cerevisiae deletion strains, locus YDR477W, strain SNF1, hits give low values 0.856 | S. cerevisiae deletion strains, locus YER123W, strain YCK3, hits give low values 0.747 | S. cerevisiae deletion strains, locus YER133W, strain GLC7, hits give low values 0.794 | S. cerevisiae deletion strains, locus YFL009W, strain cdc4, hits give low values 0.979 | S. cerevisiae deletion strains, locus YFL029C, strain CAK1, hits give low values 0.982 | S. cerevisiae deletion strains, locus YFR003C, strain YPI1, hits give low values 0.974 | S. cerevisiae deletion strains, locus YFR019W, strain FAB1, hits give low values 0.845 | S. cerevisiae deletion strains, locus YFR028C, strain CDC14, hits give low values 0.967 | S. cerevisiae deletion strains, locus YGR040W, strain KSS1, hits give low values 0.818 | S. cerevisiae deletion strains, locus YGR052W, strain FMP48, hits give low values 0.729 | S. cerevisiae deletion strains, locus YGR092W, strain DBF2, hits give low values 0.801 | S. cerevisiae deletion strains, locus YHR079C, strain IRE1, hits give low values 0.813 | S. cerevisiae deletion strains, locus YHR205W, strain SCH9, hits give low values 0.618 | S. cerevisiae deletion strains, locus YIL147C, strain SLN1, hits give low values 0.98 | S. cerevisiae deletion strains, locus YJL095W, strain BCK1, hits give low values 0.741 | S. cerevisiae deletion strains, locus YJL128C, strain PBS2, hits give low values 0.924 | S. cerevisiae deletion strains, locus YJL157C, strain FAR1, hits give low values 0.872 | S. cerevisiae deletion strains, locus YJR016C, strain ILV3, hits give low values 0.98 | S. cerevisiae deletion strains, locus YJR066W, strain TOR1 (second series), hits give low values 0.794 | S. cerevisiae deletion strains, locus YJR066W, strain TOR1, hits give low values 0.689 | S. cerevisiae deletion strains, locus YKL067W, strain YNK1, hits give low values 0.835 | S. cerevisiae deletion strains, locus YKL193C, strain SDS22, hits give low values 0.967 | S. cerevisiae deletion strains, locus YKL203C, strain TOR2, hits give low values 0.851 | S. cerevisiae deletion strains, locus YLR133W, strain CKI1, hits give low values 0.839 | S. cerevisiae deletion strains, locus YLR403W, strain SFP1, hits give low values 0.808 | S. cerevisiae deletion strains, locus YML070W, strain DAK1, hits give low values 0.797 | S. cerevisiae deletion strains, locus YMR001C, strain CDC5, hits give low values 0.964 | S. cerevisiae deletion strains, locus YMR205C, strain PFK2 (second series), hits give low values 0.831 | S. cerevisiae deletion strains, locus YMR277W, strain FCP1, hits give low values 0.965 | S. cerevisiae deletion strains, locus YNL006W, strain LST8, hits give low values 0.98 | S. cerevisiae deletion strains, locus YNL020C, strain ARK1, hits give low values 0.838 | S. cerevisiae deletion strains, locus YNL161W, strain CBK1, hits give low values 0.969 | S. cerevisiae deletion strains, locus YNL183C, strain NPR1, hits give low values 0.659 | S. cerevisiae deletion strains, locus YNL207W, strain RIO2, hits give low values 0.977 | S. cerevisiae deletion strains, locus YNL222W, strain SSU72, hits give low values 0.967 | S. cerevisiae deletion strains, locus YNL307C, strain MCK1 (second series), hits give low values 0.846 | S. cerevisiae deletion strains, locus YOL078W, strain AVO1, hits give low values 0.969 | S. cerevisiae deletion strains, locus YOL136C, strain PFK27, hits give low values 0.811 | S. cerevisiae deletion strains, locus YOR061W, strain CKA2, hits give low values 0.848 | S. cerevisiae deletion strains, locus YOR119C, strain RIO1, hits give low values 0.772 | S. cerevisiae deletion strains, locus YOR231W, strain MKK1, hits give low values 0.792 | S. cerevisiae deletion strains, locus YOR329C, strain SCD5, hits give low values 0.969 | S. cerevisiae deletion strains, locus YPL031C, strain PHO85, hits give low values 0.774 | S. cerevisiae deletion strains, locus YPL153C, strain RAD53, hits give low values 0.716 | S. cerevisiae deletion strains, locus YPL204W, strain HRR25, hits give low values 0.795 | S. cerevisiae deletion strains, locus YPL209C, strain IPL1, hits give low values 0.973 | S. cerevisiae deletion strains, locus YPR025C, strain CCL1, hits give low values 0.965 | S. cerevisiae deletion strains, locus YPR106W, strain ISR1, hits give low values 0.97 | S. cerevisiae deletion strains, locus YPR111W, strain DBF20, hits give low values 0.982 | S. cerevisiae deletion strains, strain NNK1, hits give low values 0.968 | S. cerevisiae deletion strains, strain TSCII, hits give low values 0.97
